Test results as given in PubChem BioAssay AID504329 (Southern Research Specialized Biocontainment Screening …, 2011).
Out of some 340,000 compounds screened, about 1,000 (0.29%) were called active. A selection follows. Results with a measured potency or affinity are listed apart. Unmarked numbers belong to inactive results. No stated cut-off is given here; in the data, inconclusive means inhibition above about 27% without an active follow-up result; inactive means below that.

Test: H1N1 influenza NS1A inhibitors, functional cell based assay (AID 504329)
Details: percent inhibition, at 12.5 µM, stronger effect = higher value

Compound | inhibition [%]
O=C1NC(=Nc2ccccc2Br)SC1(CO)CO | -3.43
COc1cccc(CNc2ccc(S(=O)(=O)Nc3nccs3)cc2)c1O | -5.98
CC(=O)NC(CC(=O)O)c1ccccc1 (stereo not given) | -5.66
O=C(c1cc(-c2ccc(Cl)cc2)nc2ccccc12)N1CCOCC1 | -19.9
COc1ccc(OC)c(C2=NS(=O)(=O)N(C)C(C(=O)NCc3ccco3)=C2)c1 | -7.9
COc1ccc(CN2CCN(c3ccccn3)CC2)cc1OCc1ccccc1 | 7.77
O=C(c1cccc2ccccc12)N1CCN(c2ccc([N+](=O)[O-])c(NCc3ccco3)c2)CC1 | 7.93
CCc1nnc(NC(=O)c2cnccn2)s1 | -0.42
CC(=O)Nc1nnc(CCS(=O)(=O)c2ccc(C)cc2)s1 | -6.45
CCSc1nnc(NC(=O)c2ccccc2)s1 | -12.7
CCSc1nnc(NC(=O)c2cccnc2Cl)s1 | -1.92
Cc1ccc(S(=O)(=O)CCc2nnc(NC(=O)c3cnccn3)s2)cc1 | -1.91
CCc1nnc(NC(=O)c2cccc(C(=O)Nc3nnc(CC)s3)n2)s1 | -2.25
Cc1ccc(CNC(=O)CN2C(=O)CSc3ccc(S(=O)(=O)N4CCCCC4)cc32)cc1 | 2.97
COC(=O)c1ccc(CNC(=O)c2coc3ccccc3c2=O)cc1 | -15.6
O=C(COc1ccc(Cl)cc1)NC1CCSC1=O (stereo not given) | -5.86
O=C1CC(NNc2nc3ccccc3s2)C(=O)N1c1ccccc1 (stereo not given) | 2.74
O=C(COC(=O)C1CCC1)c1c[nH]c2ccccc12 | -3.9
CCn1c(=O)[nH]c2cc(C(=O)N3CCN(c4ccccc4)CC3)ccc2c1=O | 5.52
COc1cc2c(cc1OC)CN(c1nc(CN3CCOCC3)nc3sc4c(c13)CCCC4)CC2 | 4.39
O=C(NCC(c1ccco1)N1CCCCC1)c1ccc(S(=O)(=O)Nc2ccccc2)cc1 (stereo not given) | -1.8
COc1ccc(-n2ccnc(SCC(=O)NC3CCCCC3)c2=O)cc1 | -5.37
CCc1cccc2sc(NC(=O)C3CC3)nc12 | -5.24
Nc1c(C=C2C=CC(=O)C=C2)c(=O)nc2snc(SCc3ccccc3)n12 | 11.3

Compound | inhibition [%]
C=CCOc1ccc(C(=O)c2ccccc2)c(OCC(=O)NC2(C#N)CCCC2)c1 | 5.71
COc1cccc2nc3cc(C)c(C)cc3nc12 | 1.36
COc1ccc2nc3cccc(OC)c3nc2c1 | -1.33
OC(CN1CCN(c2ccc(C(F)(F)F)cn2)CC1)c1ccccc1 (stereo not given) | -15
CC(C)(C)N(Cc1ccccc1)C(=O)COC(=O)c1ccc(S(=O)(=O)N2CCOCC2)cc1 | -2.6
COc1ccc(C(=O)N/N=C(\c2ccccc2)c2ccccn2)cc1 | 6.37
COc1ccc(Nc2cc(C)c3ccccc3n2)cc1 | -1.04
COc1cc(C2C3=C(CCCC3=O)Nc3[nH]n(-c4ccccc4)c(=O)c32)ccc1OC(C)=O (stereo not given) | 2.7
Cn1c(C(=O)NCCCN2CCCCC2)cc2sccc21 | 8.28
COc1ccc(N2CCN(CCC(N)=O)CC2)cc1 | -4.44
NCCCN1CCN(c2ccccc2)CC1 | 11.2
CC1CCN(CCCNC(=O)c2cc3sccc3n2C)CC1 | 4.97
CC1(C)NC(=O)N(CC(=O)OCC(=O)c2ccc(F)cc2)C1=O | -8.13
CCOc1ccccc1N1CC(C(=O)Nc2cc(S(C)(=O)=O)ccc2Cl)CC1=O (stereo not given) | -5.65
O=C(O)c1ccc(NCc2nc3ccccc3n2Cc2ccccc2)cc1 | 11.2
NNC(=O)c1sccc1OCc1ccc(Cl)cc1 | 0.97
Cc1noc(C)c1S(=O)(=O)Nc1ccccc1N1CCOCC1 | 0.87
O=C(CCNC(=O)c1ccc([N+](=O)[O-])cc1)Nc1nc2ccccc2[nH]1 | -0.35
O=S(=O)(Nc1ccc(N=Nc2ccc(O)c3ccccc23)cc1)c1ccccc1 | 5.24
O=[N+]([O-])c1ccc(N=Nc2ccc(O)cc2O)cc1 | -9.68
O=C1ON=C(c2ccccc2)/C1=C/c1ccc(-c2ccccc2[N+](=O)[O-])o1 | -1.51
COc1ccc(-c2ccc(/C=C3\C(=O)N(c4ccccc4)N=C3c3ccccc3)o2)c([N+](=O)[O-])c1 | 10.3
CC(C)Cc1nnc(NC(=O)CCC(=O)NCc2ccccc2Cl)s1 | -2.08
CC(=O)Nc1ccc2nc(NC(=O)COc3ccccc3Cl)sc2c1 | -0.9

Compound | inhibition [%]
C=CC(=O)Nc1cccc(Oc2ccnc3[nH]ccc23)c1 | 19.9
CN1CCN(c2ccc(NC(=O)Oc3ccccc3)cc2)CC1 | 17.8
COc1ccc(C(=O)Nc2ccc(N3CCN(C)CC3)cc2)cc1 | 1.09
CC(C)Oc1cccc(C(=O)Nc2ccc(N3CCN(C)CC3)cc2)c1 | -2.02
Cc1ccc(S(=O)(=O)N2CCN(C(=O)COC(=O)/C=C/c3ccccc3[N+](=O)[O-])CC2)c(C)c1 | 0.45
CC(NCC(=O)Nc1ccccc1C(=O)NC1CC1)c1cccs1 (stereo not given) | -16.2
CCOC(=O)c1c(NC(=O)c2ccccc2)sc2c1CCc1ccccc1-2 | -10.9
COc1ccc(OC)c2c1C(=O)C(Cl)=C(Cl)C2=O | 24.7
COc1ccc2noc3c2c1C(=O)c1ccccc1-3 | 7.47
COCCN1C(=O)N[C@@H](c2ccccc2)[C@H](C(=O)OC)[C@H]1C | -12.7
CC1(C)Oc2ccc3ccc(=O)oc3c2C(/C=N/O)=C1Cl | -10.3
CC1(C)Oc2ccc3ccc(=O)oc3c2/C(=C/NNC(N)=O)C1=O | -7.94
Cc1ccc(NC(=O)NNC(=O)CN2C(=O)COc3ccccc32)cc1 | -2.65
Cc1cccc(OC(=O)c2cccnc2)c1C | -8.58
CC(C)c1nnc(NC(=O)C2CCCN(C(=O)Nc3ccc(F)cc3)C2)s1 (stereo not given) | -2.41
CCOC(=O)C1CCN(C(=O)C2CCC(=O)N(Cc3cccc(C(F)(F)F)c3)C2)CC1 (stereo not given) | 11.5
Cc1cc2ccccc2n1CCNC(=O)C(C)C | 4.98
CC(=O)NCCn1c(C)cc2ccccc21 | -2.59
O=C(OCc1ccccc1F)c1cc([N+](=O)[O-])ccc1N1CCOCC1 | 12.7
CC(C)C(=O)NC(c1cccs1)c1cc([N+](=O)[O-])c2cccnc2c1O (stereo not given) | 7.53
CCCC(=O)NC(c1ccco1)c1cc([N+](=O)[O-])c2cccnc2c1O (stereo not given) | 4.57
CC(C)C(=O)NC(c1ccccc1)c1cc([N+](=O)[O-])c2cccnc2c1O (stereo not given) | 3.43
CCCC(=O)NC(c1cccs1)c1cc(Cl)c2cccnc2c1O (stereo not given) | -9.38
CC(=O)NC(c1ccc(C)cc1)c1cc([N+](=O)[O-])c2cccnc2c1O (stereo not given) | 22

Compound | inhibition [%]
CCC(=O)NC(c1ccc(C)cc1)c1cc([N+](=O)[O-])c2cccnc2c1O (stereo not given) | 27.3
Cc1ccc(NC(=O)c2cc(-c3ccccc3)n[nH]2)cc1 | -9.32
COc1ccc(NC(=O)CSc2nnc(C(C)C)n2N)cc1 | 2.67
O=C(Cn1c2c(c(=O)n3ncnc13)CCC2)N/N=C/c1ccc(Cl)cc1 | -0.52
CCn1ncc(Br)c1C(=O)Nc1nccs1 | 8
COC(=O)/C=C/c1ccc(OC(=O)c2ccncc2)cc1 | -0.93
CC(=O)C1=C(c2ccccc2)OC(N)=C(C#N)C1c1ccccc1C (stereo not given) | 7.47
Cn1c(CC(=O)Nc2ccccc2F)nnc1SCC(=O)NC1CCCC1 | 4.61
Cc1cccc(N=C2NC(=O)c3cc([N+](=O)[O-])ccc32)c1 | -0.91
O=[N+]([O-])c1ccc2c(c1)C(=Nc1ccccc1)c1ccccc1-2 | 19.1
COc1ccc(CCNCc2ccccc2F)cc1 | -20.5
COc1ccc(CCNCc2ccccc2)cc1 | -9.83
COc1ccc(C(=O)NCCC2=CCCCC2)cc1 | -1.2
COc1ccc(CC(=O)NCCC2=CCCCC2)cc1 | 10.7
CCN1C[C@@H]2[C@@H]3C(=O)N(Cc4ccccc4)C(=O)[C@@H]3[C@](CC)(C(=O)OC)N2C1=NC1CCCCC1 | -28.6
Cc1ccc(NC(=O)C2CCN(S(=O)(=O)c3ccc4c(c3)C(C)(C)C(=O)N4C)CC2)c(C)c1 | 8.27
CCCn1c(N)c(N(CCOC)C(=O)COC(=O)CSc2cc(C)c3ccccc3n2)c(=O)[nH]c1=O | -17.1
Cc1cc(/C=C2\SC(=S)N(C)C2=O)c(C)n1-c1ccccc1O | 6.77
CN1C(=O)/C(=C\c2ccccc2OCc2ccccc2)SC1=S | 10.4
COc1ccc(O)c(/C=C2/SC(=S)N(Cc3ccccc3)C2=O)c1 | 8.37
Cc1cc(/C=C2\SC(=S)N(C)C2=O)c(C)n1-c1cccc(O)c1 | -1.47
CC(=O)c1c(C)[nH]c(C(=O)NC2=NCCS2)c1C | 7.87
O=C(CN1C(=O)NC2(CCCCC2)C1=O)Nc1cc(C(F)(F)F)ccc1N1CCOCC1 | -9.76
